In PubChem BioAssay AID1159580 (chemical genetic matrix, 2015):
Out of some 5,500 compounds screened, about 2,000 (36%) were called active. Another 18% or so got no clear call; they are omitted. No stated cut-off is given here; in the data, active means normalized growth mostly below about 0.91 (no sharp cut-off); inconclusive means no clear call, values can overlap the other calls; inactive means mostly above about 0.92. The list shows a part of the results.

Assay: chemical genetic growth profiling, strain panel (AID 1159580);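 further: tested at 20 µM; growth read once vehicle control cultures reached saturation at 30 °C; 1 = growth at the plate median or of vehicle wells; lower values mean less growth of the strain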
Settings: S. cerevisiae deletion strains, growth OD
[1] = locus YHR030C, strain SLT2, hits give low values
[2] = locus YHR079C, strain IRE1, hits give low values
[3] = locus YJL095W, strain BCK1, hits give low values
[4] = locus YJR066W, strain TOR1, hits give low values
[5] = locus YLR113W, strain HOG1, hits give low values
[6] = locus YNL183C, strain NPR1, hits give low values
[7] = locus YOR231W, strain MKK1, hits give low values
[8] = locus YPL256C, strain CLN2, hits give low values

Measured: normalized growth

N#C/C(N=Cc1cc(Cl)cc(Cl)c1O)=C(\C#N)N=Cc1cc(Cl)cc(Cl)c1O
active: locus YDR477W, strain SNF1, hits give low values 0.503 | locus YGR040W, strain KSS1, hits give low values 0.621 | locus YGR052W, strain FMP48, hits give low values 0.552 | locus YGR092W, strain DBF2, hits give low values 0.129 | [1] 0.381 | [2] 0.397 | locus YHR082C, strain KSP1, hits give low values 0.587 | locus YHR205W, strain SCH9, hits give low values 0.415 | [3] 0.448 | locus YJL157C, strain FAR1, hits give low values 0.664 | locus YJR066W, strain TOR1 (second series), hits give low values 0.588 | [4] 0.414 | locus YKL048C, strain ELM1, hits give low values 0.594 | locus YKL101W, strain HSL1, hits give low values 0.538 | locus YKL203C, strain TOR2, hits give low values 0.454 | [5] 0.509 | locus YLR133W, strain CKI1, hits give low values 0.52 | locus YLR403W, strain SFP1, hits give low values 0.457 | locus YMR205C, strain PFK2 (second series), hits give low values 0.609 | locus YNL020C, strain ARK1, hits give low values 0.403 | locus YNL307C, strain MCK1 (second series), hits give low values 0.286 | locus YOR061W, strain CKA2, hits give low values 0.349 | locus YOR119C, strain RIO1, hits give low values 0.476 | [7] 0.475 | locus YPL031C, strain PHO85, hits give low values 0.547 | locus YPL153C, strain RAD53, hits give low values 0.538 | locus YPL204W, strain HRR25, hits give low values 0.63 | [8] 0.503
inactive: locus YAR019C, strain CDC15, hits give low values 0.923 | locus YBL105C, strain PKC1, hits give low values 0.929 | locus YBR135W, strain CKS1, hits give low values 0.927 | locus YBR136W, strain MEC1, hits give low values 0.917 | locus YBR160W, strain CDC28, hits give low values 0.922 | locus YDL017W, strain CDC7, hits give low values 0.923 | locus YDL028C, strain MPS1, hits give low values 0.915 | locus YDL101C, strain DUN1, hits give low values 0.954 | locus YDL108W, strain KIN28, hits give low values 0.926 | locus YDL132W, strain cdc53, hits give low values 0.943 | locus YDL214C, strain PRR2, hits give low values 0.754 | locus YDR052C, strain DBF4, hits give low values 0.936 | locus YDR054C, strain cdc34, hits give low values 0.916 | locus YDR226W, strain ADK1, hits give low values 0.925 | locus YER123W, strain YCK3, hits give low values 0.735 | locus YER133W, strain GLC7, hits give low values 0.725 | locus YFL009W, strain cdc4, hits give low values 0.931 | locus YFL029C, strain CAK1, hits give low values 0.929 | locus YFR003C, strain YPI1, hits give low values 0.914 | locus YFR019W, strain FAB1, hits give low values 0.912 | locus YFR028C, strain CDC14, hits give low values 0.931 | locus YIL147C, strain SLN1, hits give low values 0.914 | locus YJL128C, strain PBS2, hits give low values 0.905 | locus YJR016C, strain ILV3, hits give low values 0.93 | locus YKL067W, strain YNK1, hits give low values 0.74 | locus YKL193C, strain SDS22, hits give low values 0.922 | locus YML070W, strain DAK1, hits give low values 0.747 | locus YMR001C, strain CDC5, hits give low values 0.919 | locus YMR277W, strain FCP1, hits give low values 0.92 | locus YNL006W, strain LST8, hits give low values 0.93 | locus YNL161W, strain CBK1, hits give low values 0.929 | [6] 0.587 | locus YNL207W, strain RIO2, hits give low values 0.916 | locus YNL222W, strain SSU72, hits give low values 0.937 | locus YOL078W, strain AVO1, hits give low values 0.928 | locus YOL136C, strain PFK27, hits give low values 0.769 | locus YOR329C, strain SCD5, hits give low values 0.931 | locus YPL209C, strain IPL1, hits give low values 0.934 | locus YPR025C, strain CCL1, hits give low values 0.935 | locus YPR106W, strain ISR1, hits give low values 0.923 | locus YPR111W, strain DBF20, hits give low values 0.927 | strain NNK1, hits give low values 0.908 | strain TSCII, hits give low values 0.934

COC(=O)N/N=C\c1c[n+]([O-])c2ccccc2[n+]1[O-]
active: locus YMR058W, strain fet3, hits give low values 0.883
inactive: locus YAL021C, strain ccr4, hits give low values 0.985 | locus YAL026C, strain drs2, hits give low values 0.999 | locus YAL030W, strain snc1, hits give low values 0.982 | locus YBL061C, strain skt5, hits give low values 0.975 | locus YBR009C, strain hhf1, hits give low values 0.99 | locus YBR023C, strain chs3, hits give low values 0.987 | locus YBR171W, strain sec66, hits give low values 0.981 | locus YBR231C, strain swc5, hits give low values 0.974 | locus YBR279W, strain paf1, hits give low values 0.987 | locus YCL011C, strain gbp2, hits give low values 0.992 | locus YCL016C, strain dcc1, hits give low values 0.993 | locus YCL069W, strain vba3, hits give low values 0.992 | locus YCR088W, strain abp1, hits give low values 0.986 | locus YDL005C, strain med2, hits give low values 0.98 | locus YDL040C, strain nat1, hits give low values 0.989 | locus YDR001C, strain nth1, hits give low values 0.998 | locus YDR069C, strain doa4, hits give low values 0.978 | locus YDR137W, strain rgp1, hits give low values 1.01 | locus YDR159W, strain sac3, hits give low values 1.02 | locus YDR195W, strain ref2 0.985 | locus YDR297W, strain sur2, hits give low values 0.983 | locus YDR334W, strain swr1, hits give low values 1 | locus YDR335W, strain msn5, hits give low values 0.983 | locus YDR392W, strain spt3, hits give low values 0.986 | locus YEL003W, strain gim4, hits give low values 0.975 | locus YEL037C, strain rad23, hits give low values 0.998 | locus YEL061C, strain CIN8 (second series), hits give low values 1 | locus YER015W, strain faa2, hits give low values 0.972 | locus YER016W, strain bim1, hits give low values 0.998 | locus YER111C, strain swi4, hits give low values 0.984 | locus YER155C, strain BEM2 (second series), hits give low values 0.982 | locus YFR010W, strain ubp6, hits give low values 0.981 | locus YGL167C, strain pmr1, hits give low values 0.978 | locus YGL173C, strain kem1, hits give low values 0.981 | locus YGL227W, strain vid30, hits give low values 0.987 | locus YGL240W, strain doc1, hits give low values 0.974 | locus YGL253W, strain hxk2, hits give low values 0.988 | locus YHR013C, strain ard1, hits give low values 1.06 | locus YHR027C, strain rpn1, hits give low values 0.995 | [1] 1.07 | [2] 1.04 | locus YHR142W, strain chs7, hits give low values 0.988 | locus YJL092W, strain hpr5, hits give low values 0.994 | locus YJL095W, strain BCK1 (second series), hits give low values 0.973 | [3] 1.05 | locus YJL115W, strain asf1, hits give low values 0.987 | locus YJL129C, strain trk1, hits give low values 1.03 | locus YJL154C, strain vps35, hits give low values 0.997 | locus YJL164C, strain tpk1, hits give low values 0.976 | locus YJL166W, strain qcr8, hits give low values 0.98 | [4] 0.905 | locus YKL160W, strain elf1, hits give low values 0.973 | locus YKR026C, strain gcn3, hits give low values 0.991 | locus YKR091W, strain srl3, hits give low values 0.988 | locus YLL001W, strain dnm1, hits give low values 0.991 | locus YLL026W, hits give low values 0.98 | locus YLL041C, strain sdh2, hits give low values 0.993 | locus YLR027C, strain aat2, hits give low values 0.986 | [5] 1.06 | locus YLR221C, strain rsa3, hits give low values 0.979 | locus YLR258W, strain gsy2, hits give low values 0.985 | locus YLR262C, strain YPT6 (second series), hits give low values 1 | locus YLR320W, strain mms22, hits give low values 0.976 | locus YLR342W, strain FKS1, hits give low values 0.997 | locus YLR357W, strain rsc2, hits give low values 0.981 | locus YLR370C, strain arc18, hits give low values 0.988 | locus YLR384C, strain iki3, hits give low values 0.986 | locus YML120C, strain ndi1, hits give low values 0.975 | locus YMR125W, strain sto1, hits give low values 1.02 | locus YMR129W, hits give low values 0.984 | locus YMR205C, strain PFK2, hits give low values 0.988 | locus YMR231W, strain pep5, hits give low values 0.969 | locus YNL071W, strain lat1, hits give low values 0.995 | [6] 0.981 | locus YNL209W, strain ssb2, hits give low values 0.987 | locus YNL248C, strain rpa49, hits give low values 1 | locus YNL322C, strain KRE1 (second series), hits give low values 0.993 | locus YNR049C, strain mso1, hits give low values 0.983 | locus YOR001W, strain rrp6, hits give low values 0.989 | locus YOR070C, strain gyp1, hits give low values 0.979 | locus YOR080W, strain dia2, hits give low values 0.985 | locus YOR083W, strain WHI5, hits give low values 0.983 | locus YOR106W, strain vam3, hits give low values 0.943 | [7] 1.05 | locus YOR265W, strain rbl2, hits give low values 0.985 | locus YOR270C, strain vph1, hits give low values 0.864 | locus YOR290C, strain snf2, hits give low values 0.996 | locus YPL051W, strain arl3, hits give low values 0.918 | locus YPL078C, strain atp4, hits give low values 0.971 | locus YPL106C, strain sse1, hits give low values 0.986 | locus YPL240C, strain hsp82, hits give low values 0.991 | [8] 1.09
